Bioassay records deposited in PubChem by National Center for Advancing Translational Sciences (NCATS).
Hits are enriched below; roughly 6% of the tested compounds scored in any of these assays.
BCR signal inh: inhibitors of chronic active B-cell receptor signaling. ABC-DLBCL IkBa-CBG/CBR reporter, luminescence ratio, 4 h. Potency, µM (doses to about 46.1 µM), inactives show at the highest dose activity change, negative = inhibition, actives largely listed as inhibitors. 0.05% of 340,000 active. AID 493014; active = well fitted inhibition curve with a large enough effect in the signal ratio, with a control signal flat, not every such curve was filed as active; inconclusive = small, poorly fitted or top-dose-only effect, or effect the other way, or a change in a side signal; the % refers to the signal ratio;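 note: potency is the fitted concentration of half-maximal effect; plate controls were basal doxycycline-induced cells for no effect and cells given 10 µM MG132 for full effect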
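TMD8 human ABC-DLBCL cells with doxycycline-inducible IκBα–green luciferase fusion and unfused red luciferase, in 0.5% FBS medium; compounds up to 46 uM, 4 h at 37C. Green/red luminescence ratio, filter-overlap corrected, fitted to concentration-response curves.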
D1 antag: human D1 dopamine receptor antagonism; P21728; HEK293 TREx D1 cells, calcium flux, dopamine EC80; active compounds read low; activity change, negative = inhibition, % at 10 µM; 3.2% of 360,000 active; in the data active = activity change below about -30%; note: % is set by controls: 0 for no effect and ±100 for the full control effect
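HEK293 T-REx cells expressing inducible, force-coupled D1 receptor; no-wash Ca dye, 30–90 min RT. Cmpd → 180 s read at 1 Hz → EC80 DA → 180 s read.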
D1 agonist: activates the human D1 dopamine receptor. HEK293 T-REx D1 cells, calcium flux, agonist mode. activation, % at 2 µM. 1% of 360,000 active; in the data active = activation above about 30%; note: 0% is about no effect
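Inducible HEK293 T-REx D1 cells, force-coupled to calcium signalling, were plated at 4000 cells/well with tetracycline and held overnight at 30 C. After no-wash calcium dye loading, compound-evoked calcium rise over 180 s flagged agonists.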
DRD3 agonist: agonists of human D3 dopamine receptor | P35462 | D3R DiscoveRx beta-arrestin cells, luminescence, 90 min | max activation, % | 0.58% of 410,000 active; in the data active = max activation above about 30%; note: 0% is about no effect
Target sequence (P35462 whole entry, looked up): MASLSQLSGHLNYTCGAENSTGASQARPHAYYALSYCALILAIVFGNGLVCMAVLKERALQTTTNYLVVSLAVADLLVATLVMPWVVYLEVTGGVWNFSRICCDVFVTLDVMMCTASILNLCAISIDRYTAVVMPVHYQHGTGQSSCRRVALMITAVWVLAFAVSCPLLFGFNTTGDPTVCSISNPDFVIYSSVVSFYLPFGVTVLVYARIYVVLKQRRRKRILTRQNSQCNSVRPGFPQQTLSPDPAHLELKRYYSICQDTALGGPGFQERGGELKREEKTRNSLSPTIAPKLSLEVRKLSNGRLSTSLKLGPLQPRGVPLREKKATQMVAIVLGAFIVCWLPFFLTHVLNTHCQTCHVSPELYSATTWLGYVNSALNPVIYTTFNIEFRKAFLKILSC
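Agonist mode: compounds and dopamine controls were applied to plated cells for 90 min at 37 degrees C after an overnight attachment at 1500 cells/well. Luminescent read-out followed 30 - 60 minutes at room temperature with DiscoveRx detection reagent.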
D3 antag: D3 dopamine receptor (human) antagonism; max response, negative = inhibition, %; P35462; D3R cells, DiscoveRx beta-arrestin luminescence, antagonist mode; active compounds read low; 2.5% of 360,000 active; in the data active = max response below about -50%; inconclusive = no clear call, values can overlap the other calls; note: % is set by controls: 0 for no effect and ±100 for the full control effect
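Cells plated overnight at 1500 cells/well, then exposed to library compounds with dopamine controls for 90 minutes at 37 degrees C. DiscoveRx reagent added for 30–60 minutes at room temperature; luminescence read, quantitative HTS format.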
D1 PAM: human D1 dopamine receptor positive modulation; HEK293 TREx D1 cells, calcium flux, dopamine EC20 potentiation; potentiation, % at 10 µM; P21728; 0.036% of 360,000 active; in the data active = potentiation above about 30%; note: 0% is about no effect
* = called active by the depositor; ? = inconclusive; · = no result shown.

SMILES	BCR signal inh	D1 antag	D1 agonist	DRD3 agonist	D3 antag	D1 PAM
CC(=O)c1ccc(N2CCN(S(=O)(=O)c3ccc(-c4cc(C)no4)s3)CC2)cc1	-12.1%	-22.2	8.7	2.5	13.6	-8.4
CCN(CC)c1ccc(/C=C2\SC(=O)N(C(C)C)C2=O)o1	?	-17.3	51.4*	-15.1	?	-4.9
Nc1nonc1-n1nnc(C(=O)N/N=C/c2ccc3c(c2)OCO3)c1-c1ccccc1	8.6%	16.1	26.0	2.9	-1.5	-4.8
Cn1c2c(c3ccccc31)CCN(CCCCN1CCN(c3ccccc3)CC1)C2=O	·	·	·	53.6*	4.0	·
CCN1CCN(c2nc(C)c3c(n2)CC(C)CC3=O)CC1 (stereo not given)	0.1%	-26.7	4.9	-32.7	-11.7	0.6
CCOc1ccc(-c2c(C(=O)N/N=C(\C)c3ccco3)nnn2-c2nonc2N)cc1	-1.6%	50.6	23.9	-3.0	-21.4	6.8
CC(C)Cn1c([N+](=O)[O-])nc2c1c(=O)[nH]c(=O)n2C	?	8.9	2.8	-10.2	-13.2	-0.7
CCOc1cccc(-c2c(C(=O)N/N=C(\C)c3cccs3)nnn2-c2nonc2N)c1	-13.5%	39.6	94.9*	0.4	13.1	12.3
O=C(NCc1ccco1)c1ccc2c(c1)N(Cc1ccc(Cl)cc1)C(=O)c1ccccc1S2=O (stereo not given)	·	8.4	15.6	-12.0	·	-3.9
CCOC(=O)N1CCN(c2ccc(S(=O)(=O)N3CCOCC3)cn2)CC1	-1.7%	·	·	2.9	11.7	·
COc1ccc(-n2c(O)c(C=Nc3ccccc3)c3ccccc3c2=O)cc1	2.8%	11.6	3.2	-3.6	-11.1	-5.6
COc1ccc(S(=O)(=O)c2cn(CC(=O)Nc3cc(C)ccc3C)c3ccccc3c2=O)cc1	·	-1.4	0.8	1.4	·	-2.0
COc1ccc(C=C2CS(=O)(=O)CC(=Cc3ccc(OC)cc3)C2=O)cc1	·	·	·	-8.2	-63.7*	·
O=C(CCCc1ccccc1)c1ccccc1	?	1.7	3.3	2.6	-2.9	-3.5
Oc1c(CN2CCN(c3ccccc3)CC2)cc(Br)c2cccnc12	?	-86.9*	0.3	-14.6	?	-2.7
Cc1ccc(C(=S)N2CCN(Cc3ccccc3)CC2)cc1	3.1%	·	-1.4	-26.1	-70.5*	-6.0
CO/N=C/C=C1/N(C)c2ccccc2C1(C)C	2.3%	-6.7	-2.6	0.5	-3.6	3.5
CCN(CC)S(=O)(=O)c1cccc(-c2nnc(SCCOc3ccccc3C)o2)c1	-1.5%	0.1	33.5*	-3.2	-21.3	-3.6
COCCCNC(=O)C1CCN(Cc2cc3ccccc3n2Cc2cccc(C)c2)CC1	-12.5%	9.8	2.1	0.5	·	-2.1
CN1/C(=C\C=[N+](C)c2ccccc2)C(C)(C)c2ccccc21	-0.5%	·	·	-4.6	3.6	·
Cc1cc(-c2cc(C(=O)NCc3ccccc3)on2)nc(S(C)(=O)=O)n1	?	5.1	2.9	-30.7	-64.8*	0.9
Cc1ccc(C2=NS(=O)(=O)N(C)C(C(=O)NC(C)c3ccccc3)=C2)cc1 (stereo not given)	16.8%	-43.4*	3.5	-0.3	9.7	-6.0
COc1cc[n+]([O-])cc1[N+](=O)[O-]	·	·	·	-12.5	-6.0	·
CN=c1scc(-c2ccccc2F)n1/N=C/c1ccc(O)c(O)c1O	-16.8%	-40.6*	18.5	107.3*	11.5	-9.7
COc1ccc(C(=O)CC(C#N)c2ccc3c(c2)OCO3)cc1OC (stereo not given)	·	·	·	3.0	1.2	·
SMILES	BCR signal inh	D1 antag	D1 agonist	DRD3 agonist	D3 antag	D1 PAM
COc1cccc(-c2nc(SCc3cccc(Br)c3)n3[nH]c(=O)cc3n2)c1	·	-11.4	1.7	26.1	·	-2.6
Fc1ccc(-c2onc3ccc(C4OCCO4)cc23)cc1	-4.6%	-56.0*	-0.4	-1.1	3.9	-1.1
CCCC1=C(C(=O)OCC)C(c2ccc(OC)c(C)c2OC)C(C#N)=C(N)O1 (stereo not given)	-1.0%	4.4	56.3*	-6.3	0.0	12.5
CC(/C=N/NC(=O)c1n[nH]c2c1CCC2)=C\c1ccccc1	?	-78.9*	4.3	-1.1	0.0	-0.6
Cc1cc(C)c(C(O)c2ncc(-c3ccccc3C)[nH]2)c(C)c1 (stereo not given)	·	·	·	-8.6	-55.9*	·
O=C(NCc1ccccc1Cl)c1ccc2c(c1)nnn2C1CCCC1	·	-34.1*	6.6	-11.0	·	-4.3
O=C(COC(=O)CC1CCCC1)Nc1ccc(Cl)cn1	?	-0.2	-0.8	3.8	10.0	-7.8
CCCCNCCOCCOc1ccc(C)cc1[N+](=O)[O-]	-9.7%	-11.2	0.5	-4.9	-53.3*	0.5
CCOc1ccccc1Nc1sc(C(=O)c2ccccc2)c(N)c1S(=O)(=O)c1ccc(C)cc1	1.3%	12.5	15.1	-1.2	·	1.6
Cc1ccc(NCc2nnc(SCC(=O)NCc3ccco3)n2CC2CCCO2)cc1Cl (stereo not given)	-1.9%	12.1	0.2	3.3	-14.8	-7.5
CC(C)Cc1nc(SCC(=O)NCC2CCCO2)c2c(=O)n(C)c(=O)n(C)c2n1 (stereo not given)	-1.0%	-92.1*	2.7	2.8	1.2	-13.9
CN1CCN(C(=O)C2CC(=O)N(c3ccc(F)c(Cl)c3)C2)CC1 (stereo not given)	7.3%	-1.2	3.0	2.1	2.6	-0.5
CCCNC(=O)Nc1nc2ccccc2s1	?	-72.5*	4.0	1.0	-1.0	-14.7
CCc1ccc(OC2(C)CCN(Cc3ccc4c(c3)OCCO4)C2)cc1 (stereo not given)	·	·	·	-18.1	11.2	·
COc1cc(OC)c(NC(=O)N2CC=C(c3c[nH]c4ccccc34)CC2)cc1Cl	·	-6.0	7.0	-19.6	·	-0.9
O=C(/C=C/c1ccc(Br)cc1)NC(=S)NNC(=O)c1ccco1	?	-18.5	-1.8	-9.8	-83.6*	1.5
Cc1cccc(C)c1Nc1c(-c2ccsc2)nc2cccc(C)n12	·	5.8	0.2	4.4	·	2.6
N/C(=N/OC(=O)c1cccc([N+](=O)[O-])c1)c1cccc([N+](=O)[O-])c1	6.2%	-17.3	1.9	-5.2	-53.1*	-1.4
CCCOc1ccc(C(=O)Nc2ccc(S(=O)(=O)N3CCN(C)CC3)cc2)cc1	3.4%	-72.5*	9.7	-4.3	4.1	-11.0
COc1ccc(C(=O)OCC(=O)N2CCCC2=O)c(OC)c1	-1.3%	-3.0	0.9	1.9	-55.5*	-5.1
CCCS(=O)(=O)N1CCN(C(=O)COc2ccc(-c3ccccc3)cc2)CC1	-1.5%	-2.3	4.9	0.9	2.3	-5.8
CCc1ccc(Nc2n[n+](-c3ccccc3)c(-c3cccc(C)c3)s2)cc1	?	-16.4	4.0	-6.2	-51.8*	-8.4
O=C(c1ccc(Cl)cc1)[C@@H]1[C@@H]2C(=O)N(c3ccc(Cl)cc3)C(=O)[C@@H]2C2c3ccccc3C=NN21 (stereo not given in full)	1.3%	-35.0*	27.9	0.9	2.1	1.3
Cc1cc(C)nc(SCC(=O)N/N=C/c2cccnc2)n1	3.0%	10.4	1.3	4.3	16.3	6.3
COCCNC(=O)C1CCC(CNS(=O)(=O)c2cccc3nsnc23)CC1 (stereo not given)	1.0%	33.5	0.7	1.3	1.6	1.8
